# Laboratory results as given in PubChem BioAssay (NCI).
# This is part of a sample that, as a whole, favours compounds with a hit. Of some 83,000 tested, about 20% had one in any assay.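 The test compound was applied at a single concentration to cells in 96-well plates for 48 hours, and percent growth was recorded.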 Unmarked numbers belong to inactive results. Calls of active or inactive are those of the source. The calls were made as follows: active = growth percent below 10; inactive = the rest.
# Tested on: HCC-2998 colon
# Experiment: NCI-60 one-dose screen, 48 h (100 = growth as untreated, 0 = no growth, -100 = all killed)
# Conditions: 10 µM
row,SMILES,growth
1,Nc1ccc(Sc2ccc3c4c2cccc4c(=O)n2c4ccccc4nc32)cc1,80.7%
2,O=C(c1ccccc1)C(Sc1ccccc1)c1ccccc1 (stereo not drawn),87.8%
3,O=NN(CCCl)C(=O)Nc1ccc(NC(=O)N(CCCl)N=O)cc1,105%
4,Nc1nc(SCC#CCCl)c2[nH]cnc2n1,100%
5,NC(=O)C12C(=O)NC(=O)C1(C(=O)O)C21CCCC1 (stereo not drawn),114%
6,C=C[C@]1(C)C=C2C(=O)[C@@]3(O)OC(=O)[C@@]4(CCCC(C)(C)[C@H]34)[C@@]2(O)CC1,-91.3% (active)
7,CCCn1c(=O)c2c(nc(-c3cccc(OCCCCl)c3)n2C)n(CCC)c1=O,69.7%
8,CCCCCCCC/C=C/CCCCCCCCC1=NCCN1CCO,97.8%
9,COc1ccc(CSc2nc3cc(OC)c(OC)cc3c(=O)n2-c2ccc(OC)cc2OC)cc1,101%
10,Cc1ccccc1C1=N[C@@H](Cc2ccccc2)C(=O)c2c(nc3ccccn23)N1,99.9%
11,COc1ccc(-c2ccccc2)cc1C(=O)c1ccc(-c2ccccc2)cc1,74.6%
12,C/C=C\COc1cc(C)c(Cl)cc1Cl,118%
13,CC(C)C[C@H](NC(=O)CCn1ccc2ccccc2c1=O)B(O)O,59.9%
14,COc1ccc(-c2[nH]ncc2/C=C/c2cc(C(F)(F)F)[nH]c(=O)n2)cc1,103%
15,c1ccc(COCC[P+](c2ccccc2)(c2ccccc2)c2ccccc2)cc1,6.68% (active)
16,CC(=O)Oc1c(C)c(C)c2c(c1C)CCC(C)(CC(=O)OCCCCCCCCCCC[P+](c1ccccc1)(c1ccccc1)c1ccccc1)O2 (stereo not drawn),-61% (active)
17,COc1cc(-c2nc3ccc(C)cc3[nH]2)ccc1OCc1nnc(-c2ccc(CC(C)C)cc2)o1,115%
18,N#Cc1c(-c2ccccc2)nc(SCC(=O)N2CCOCC2)[nH]c1=O,109%
19,Brc1ccc(-c2cn3ccnc3c(-c3ccc(Br)cc3)n2)cc1,60.2%

row,SMILES,growth
1,COc1cc(C2=Nc3c/c(=C\c4c(O)[nH]c5ccc(Cl)cc45)ccc3=N2)cc(OC)c1OC,66.3%
2,COc1cc(CSc2nc3ccc(Cl)cc3c(=O)n2-c2ccccc2)cc(OC)c1OC,80%
3,O=S(=O)(O)C1(O)CCCCC1,110%
4,CCc1cc2n(n1)-c1ncc(C(=O)OC)cc1Oc1ccccc1-2,114%
5,C/C(=N\NC(N)=S)C(C)(C)O,102%
6,COc1ccc(-c2cc(/C=C/C(=O)c3ccc(N)cc3)[nH]n2)cc1OC,38.8%
7,Nc1c(C(=O)NC2CCCCC2)sc2nc3c(cc12)C(=O)CCC3,121%
8,CC(=O)n1nc(C(=O)OC(C)(C)C)c2cc(F)c(F)cc21,102%
9,Nc1ccc2c(c1)Cc1cc(N)c(Cl)cc1-2,103%
10,Cc1ccc2c3c(cccc13)-c1ccccc1C2=O,89%
11,Nc1cc(O)cc(O)c1,98.5%
12,Fc1ccc(Nc2ccnc(N3CCN(c4ccnc5cc(Cl)ccc45)CC3)n2)cc1,62.6%
13,N/C(=N\O)c1cn(C2OC(CO)C(O)C2O)c2ncnc(N)c12 (stereo not drawn),-23.1% (active)
14,COc1ccc(-c2nsc3c2NC(=O)CC3c2cccc(Cl)c2)cc1 (stereo not drawn),43.5%
15,CCCCCc1cc[n+](CC(=O)c2ccc(Cl)cc2)cc1,91%
16,CC1(C)Cc2c(cn(Cc3ccccc3)c2-c2ccccc2)-c2oncc21,104%
17,CCc1nn2c(-c3cc(OC)c(OC)c(OC)c3)c(-c3cc(OC)c(OC)c(OC)c3)nc2s1,102%
18,CC1=CC2OC34COC3CC(OC(=O)C(F)(F)F)C4(C)C2(C)CC1 (stereo not drawn),98.3%
19,O=[N+]([O-])c1ccc(-c2nc(Cl)c3c(n2)CCCC3)o1,92.4%
